# Results reported in PMC7826789 (International Journal of Molecular Sciences, 2021).
# Tested on: ALK(C1156Y)
# Conditions: Compound Concentration (nM):1000
# 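Further: KINOMEscan scanMAX binding as percent activity remaining versus control; lower means stronger binding.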
row,SMILES,Percent Control [%]
1,Cl.O=C(Nc1ccc(Oc2ccc3[nH]c(NC(=O)c4ccco4)nc3c2)cc1)Nc1cc(C(F)(F)F)ccc1F [GW683134A],92
2,O=C(Nc1n[nH]c2nc(-c3ccc(O)cc3)c(Br)cc12)C1CC1 [SB-725317],54
3,COc1cc2ncnc(Nc3ccc4c(cnn4Cc4ccccc4)c3)c2cc1OC.Cl [GW282449A],96
4,CN(C)CCNC(=O)Nc1ccc(N(C)c2ccnc(Nc3ccc(CS(C)(=O)=O)cc3)n2)cc1.Cl [GW830900A],70
5,CC1=C(C(=O)Nc2ccc3[nH]ncc3c2)C(c2ccc(Cl)c(Cl)c2)CC(=O)N1 (stereo not shown) [GSK299115A],100
6,COc1ccc(COc2ccc(Cc3cnc(N)nc3N)cc2OC)cc1 [GW632580X],94
7,CCS(=O)(=O)c1ccc(OC)c(Nc2ncc(-c3cccc(F)c3)o2)c1 [GW621970X],88
8,COc1cc(/C=N/Nc2ncnc3[nH]ncc23)ccc1O [GW578748X],82
9,C/C(Nc1ccc(S(N)(=O)=O)cc1)=C1/C(=O)Nc2ccccc21 [GW335962X],54
10,CN1CCN(C(=O)c2ccc(NC(=O)Nc3ccc(N(C)c4ccnc(Nc5ccc(CS(C)(=O)=O)cc5)n4)cc3)cc2)CC1.Cl [GW830263A],64
11,CC1=C(C(=O)Nc2ccc3[nH]ncc3c2)C(c2ccc3ccccc3c2)CC(=O)N1 (stereo not shown) [GSK270822A],72
12,COc1ccc2cc(-c3c(-c4ccncc4)nc(-c4ccc(S(C)(=O)=O)cc4C)n3C)ccc2c1 [SB-633825],70
13,COc1ccccc1-c1cc(/C=C2\C(=O)Nc3ncc(Br)cc32)cc(Br)c1O [GW442130X],100
14,NS(=O)(=O)c1ccc(N/N=C2\C(=O)Nc3ccc(C(=O)NCc4ccncc4)cc32)cc1 [GW300657X],83
15,Cl.O=C(O[C@H]1CN[C@H](C#Cc2cc3ncnc(Nc4ccc5c(cnn5Cc5ccccc5)c4)c3s2)C1)N1CCOCC1 [GSK200398A],94
16,Cl.O=S1CCN(Cc2ccc(-c3ccc4ncnc(Nc5ccc(OCc6ccccc6)c(F)c5)c4c3)o2)CC1 [GW576924A],100
17,Cl.c1ccc(Cc2nc3ccc(Nc4ncnc5ccccc45)cc3[nH]2)cc1 [GR269666A],95
18,COc1cccc(-c2c[nH]c3c(N/N=C/c4ccncc4)ncnc23)c1 [GW814408X],97
19,Cl.O=C(Nc1ccc(Oc2ccc3[nH]c(NC(=O)c4ccccc4)nc3c2)cc1)Nc1cc(C(F)(F)F)ccc1F [GW709042A],84
20,CCn1c(-c2nonc2N)nc2c(C#CC(C)(C)O)nc(OCCNC)cc21.Cl [GSK949675],95

row,SMILES,Percent Control [%]
1,CN(C)c1cc2c(Nc3ccc4c(cnn4Cc4ccccc4)c3)ncnc2cn1 [GW282974X],97
2,C[C@@H](Oc1cc(-n2cnc3ccc(OC4CCN(C)CC4)cc32)sc1C(N)=O)c1ccccc1Cl [GSK579289A],82
3,CCc1ccc(Oc2nccc(-c3c(-c4ccc(F)cc4)ncn3C3CCNCC3)n2)cc1 [SB-242719],100
4,NS(=O)(=O)c1ccc(N/N=C2\C(=O)Nc3ccc(-c4cnco4)cc32)cc1 [GW276655],97
5,COc1cc(C)c(N(C)C(=O)CN(C)C)cc1Nc1nc(Nc2cccc(F)c2C(N)=O)c2cc[nH]c2n1 [GSK2219385],4.5
6,COc1ccc2[nH]c3c4[nH]c5ccc(OC)cc5c4c4c(c3c2c1)C(=O)NC4=O [GW296115X],25
7,COc1cc(C=NNc2ncnc3c2cnn3-c2ccccc2)ccc1O [GW513184X],100
8,NS(=O)(=O)c1ccc(N/N=C2\C(=O)Nc3ccc(Cl)cc32)cc1 [GW280670X],100
9,COc1cc(N2CCN(C(C)C)CC2)ccc1Nc1nc(Nc2ccc(F)cc2C(=O)NC[C@@H](O)CO)c2cc[nH]c2n1 [GSK1392956A],0.1
10,Cc1cc(O)cc(C)c1/C=C/c1cncc(C(N)=O)c1 [GW435821X],96
11,COC(=O)Nc1nc2ccc(Oc3ccc(NC(=O)Nc4cc(C(F)(F)F)ccc4F)cc3)cc2s1.Cl [GW693917A],89
12,CC(C)COC(=O)c1ccc2c(c1)/C(=C/Nc1ccc(S(N)(=O)=O)cc1)C(=O)N2 [GW416981X],93
13,CCS(=O)(=O)c1ccc(OC)c(Nc2ncc(-c3cccc(OC)c3)o2)c1 [GW580509X],87
14,COc1cccc(-n2ncc3c(N/N=C/c4ccncc4)ncnc32)c1 [GW784752X],95
15,COc1ccc2c(-c3ccnc(Nc4cccc(OC(F)(F)F)c4)n3)cnn2n1 [GW810372X],86
16,O=C1Nc2ccc(C(=O)c3ccco3)cc2C1=Cc1cc(Cl)c(O)c(Cl)c1 [GW406108X],76
17,NS(=O)(=O)c1ccc(Nc2ncc(-c3ccccc3)o2)cc1 [GW572399X],96
18,COc1cc2ncn(-c3cc(O[C@H](C)c4ccccc4Cl)c(C(N)=O)s3)c2cc1OC [GSK237701A],100
19,Nc1ncnc2occ(-c3ccc(NC(=O)Nc4cc(C(F)(F)F)ccc4F)cc3)c12 [GW770249X],41
20,NS(=O)(=O)c1ccc(N/N=C2\C(=O)Nc3ccc(C(=O)NCCc4c[nH]cn4)cc32)cc1 [GW300660X],92
